The text below walks through data of ChEMBL document CHEMBL3988442, “University of Dundee, Small-Polar-MMV Screening Library” (2021).

Test [1] addresses T1, Aspartate--tRNA(Asp/Asn) ligase (Mycobacterium tuberculosis (strain ATCC 25618 / H37Rv)) (UniProt P9WFW3).
T1 sequence (whole entry): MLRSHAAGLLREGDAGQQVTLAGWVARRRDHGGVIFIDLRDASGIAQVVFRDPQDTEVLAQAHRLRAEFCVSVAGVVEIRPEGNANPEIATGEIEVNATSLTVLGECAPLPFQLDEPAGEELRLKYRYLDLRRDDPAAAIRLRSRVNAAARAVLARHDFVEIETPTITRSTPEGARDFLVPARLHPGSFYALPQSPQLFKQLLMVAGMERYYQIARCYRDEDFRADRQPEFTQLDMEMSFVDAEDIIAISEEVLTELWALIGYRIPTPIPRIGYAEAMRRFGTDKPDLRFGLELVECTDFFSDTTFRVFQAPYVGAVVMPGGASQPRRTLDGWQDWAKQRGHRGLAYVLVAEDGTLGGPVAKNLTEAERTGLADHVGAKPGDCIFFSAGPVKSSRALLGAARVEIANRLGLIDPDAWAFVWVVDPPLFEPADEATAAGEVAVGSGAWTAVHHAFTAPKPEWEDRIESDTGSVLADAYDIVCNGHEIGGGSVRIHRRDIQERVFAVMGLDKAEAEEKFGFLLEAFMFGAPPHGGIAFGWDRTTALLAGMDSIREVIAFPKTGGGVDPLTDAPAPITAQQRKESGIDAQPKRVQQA
Kind of test: Assay for Asp RNA synthetase-1 from Mycobacterium tuberculosis. The class given is functional. Details: scale not given: direction of the effect not stated beside the values. To be noted: 30 µM.

Test [2] has as its target Shiga toxin 2 (Escherichia coli O157:H7) (UniProt P09385+P09386). In words: E. coli 0.157:H7 Shiga Toxin SOP - stx2 screening assay. The class given is functional. Details: scale not given: direction of the effect not stated beside the values. As to conditions: 30 µM.

`CNC(=O)N1C[C@H]2C[C@H](C(=O)Nc3ccccc3)[C@@H](C1)O2`: the Percent Effect in test [1] was determined as 2.94%; in test [2], 6.82%.
On the same counts, the results for `CCCc1nc(N2CCN(CC)CC2)c2c(n1)c(C)nn2CC` are 11.2% and -8.6%.
On the same counts, the results for `Cc1cn(-c2ccccc2)nc1NS(=O)(=O)c1cccc(C(=O)O)c1` are 2.62% and -5.83%.
As to `CC(=O)N1CCC(Cc2cnc(-c3c(C)nn(C)c3C)cn2)C1` (configuration not stated), the Percent Effect in test [1] was -3.46%; in test [2] it was -8.45%.
On the same counts, the results for `Cc1oncc1C(=O)N1CCC2(CC1)CC(c1ccccc1)C(=O)N2C` (configuration not stated) are -1.78% and -15.3%.
The matching figures for `COC(=O)c1cc(C(=O)N2CCCCCC2)n(-c2ccccc2)n1`: -0.856% and 30.9%.
For `CN(Cc1cnn(C)c1)C(=O)NC1CCN(Cc2ccccn2)CC1`, the Percent Effect in test [1] was 5.83%; in test [2], -5.06%.
The matching figures for `c1cc(CNCc2ccc3c(c2)CCO3)cc(N2CCOCC2)n1`: -4.98% and -32.6%.
As to `COCC(=O)N1CCO[C@H]2[C@H](OC)CC[C@@H]21`, the results for the Percent Effect in test [1] and in test [2] were 9.03% and 2.73%, respectively.
The matching figures for `Cc1cc(NC(=O)C(C)N2CCCN(c3nccs3)CC2)on1` (configuration not stated): -2.75% and 4.75%.
On the same counts, the results for `CCN(CC)C(=O)CCNc1cncc(-n2nc(C)cc2C)n1` are 1.51% and -34.2%.
With `Cc1cccc(CN2C(=O)CO[C@@H]3CN(Cc4nccn4C)C[C@H]32)c1`, the values for the Percent Effect in test [1] and in test [2] were -0.971% and -7.92%, respectively.
As for `COc1cnc(C2(O)CCN(C(=O)c3ccncc3)CC2)c(OC)n1`, the Percent Effect was -2.63% in test [1] and -1.51% in test [2].
For the molecule `CN(Cc1ccccn1)C1COC2(CCN(Cc3nccs3)CC2)C1` (configuration not stated), the results for the Percent Effect in test [1] and in test [2] were -4.31% and -5.28%, respectively.
On the same counts, the results for `Cc1csc(N2CCCN(C(=O)C3(C#N)CCCCC3)CC2)n1` are -4.79% and 27.1%.
On the same counts, the results for `Cc1nc(C)n(CC2CCCN2Cc2cn(-c3ccccc3)nn2)n1` (configuration not stated) are -2.81% and -8.85%.
The matching figures for `O=C(NCC(F)(F)F)C1CSCN1S(=O)(=O)c1ccc(F)cc1` (configuration not stated): -3.86% and -29.9%.
Regarding `O=C(CCN1CCCN(c2nccs2)CC1)NCC1CCCCC1`, the Percent Effect was -3.75% in test [1] and -2.79% in test [2].
In the case of `CC1CCCN(Cc2coc(-c3cccc(F)c3)n2)C1` (configuration not stated), the results for the Percent Effect in test [1] and in test [2] were -10.1% and 7.24%, respectively.
The matching figures for `CCN1CCCC1CN(CCN(C)C)S(=O)(=O)c1cccc(C#N)c1` (configuration not stated): 5.06% and -21%.
The matching figures for `Cc1nn2c(N3CCC(O)CC3)cc(-c3ccccc3)nc2c1C`: 1.19% and 7.56%.
In the case of `CCOCC1CN(S(C)(=O)=O)Cc2cnn(CC3CCOCC3)c21` (configuration not stated), the Percent Effect was 5.17% in test [1] and -7.39% in test [2].
Consider `Cc1nn(C)c(N(C)C)c1CNCc1ccccc1CN(C)C`, for which the Percent Effect in test [1] is -4.76%; in test [2], -24.6%.
The matching figures for `CN(C(=O)C1CCCCC1)[C@@H]1CCC[C@@H](N2CCOCC2)[C@@H]1O`: 0.61% and -11.6%.
With `CC(C)CN1CCC2(CCN(Cc3ccsc3)CC2)C1=O`, the Percent Effect in test [1] was -5.3%; in test [2], -18.6%.
The matching figures for `CC(C)COC(C)C(=O)NCc1ccc(N(C)C)cc1` (configuration not stated): 5.65% and -8.68%.
As for `Cc1ccc(CN2CCc3ncnc(-c4ccc(F)cc4)c3CC2)o1`, the Percent Effect was 5.12% in test [1] and -19.5% in test [2].
For the molecule `c1ccc(-c2noc3c2CN(CC2CC2)CC3)cc1`, the Percent Effect in test [1] is 4.77%; in test [2], -9.68%.
`Cc1ccc(NS(=O)(=O)CC2=NC(=O)n3cccc3C2=O)cc1`: the Percent Effect in test [1] was -1.02%; in test [2], -73.8%.
On to `Cc1cc(C)n2cc(CN3CCCC3Cn3nc(C)nc3C)nc2n1` (configuration not stated), for which the results for the Percent Effect in test [1] and in test [2] were -2.84% and 5.36%, respectively.
Regarding `COCC(=O)NCCn1ccc2c(OC)cccc21`, the results for the Percent Effect in test [1] and in test [2] were -1.31% and -26.2%, respectively.
On the same counts, the results for `O=C(Cc1ccc2c(c1)OCCO2)NC1CCN(CC(F)F)CC1` are -1.24% and 11%.
The matching figures for `CCN1CC2(CCNCC2)COc2ccccc2S1(=O)=O`: -1.28% and -27.7%.
Take `COCCCNC(=O)N1CCCC(c2nncn2C)C1` (configuration not stated): the values for the Percent Effect in test [1] and in test [2] were 1.97% and 21.1%, respectively.
The matching figures for `Cc1ccccc1-n1ncc(C(=O)N2CCCC2c2cnn(C)c2)c1C` (configuration not stated): 0.583% and 10.1%.
On the same counts, the results for `Cn1ccc(CN2CCC(NC(=O)Cc3ccccc3)CC2)cc1=O` are -3.72% and 8%.
The matching figures for `CCN1CCN(S(=O)(=O)c2ncn(C)c2Cl)CC1`: -2.51% and -7.16%.
In the case of `C=C1c2ccccc2C(=O)N1CCC(=O)N1CCNC(=O)C1`, the Percent Effect was -2.35% in test [1] and 25.2% in test [2].
Take `O=C(CCN1CCCC1=O)NCc1cccnc1Oc1ccccc1`: the Percent Effect in test [1] is -8.91%; in test [2], 8.3%.
The matching figures for `CNC(=O)CN1CCCC12CCN(C(=O)c1ccc(F)cc1)CC2`: -5.42% and -14.4%.
On the same counts, the results for `CCS(=O)(=O)c1ncc(CN(C)Cc2ccccn2)n1CCOC` are 0.893% and 6.2%.
Consider `Cc1cc(C)n(CC2CN(CC(=O)Nc3nncs3)CCO2)n1` (configuration not stated), for which the figures for the Percent Effect in test [1] and in test [2] were 1.4% and 9.91%, respectively.
Regarding `Cc1nnc(CN2CCN(CCOc3ccccc3C#N)CC2)n1C`, the values for the Percent Effect in test [1] and in test [2] were 3.6% and 3.89%, respectively.
With `Cc1cccc(CN2C(=O)CC[C@@H]3[C@H]2CCN3CC2CCOCC2)n1`, the results for the Percent Effect in test [1] and in test [2] were -1.51% and -5.24%, respectively.
On the same counts, the results for `CCc1noc(C(C)N2CCOCC2)n1` (configuration not stated) are -10.8% and 6.48%.
The matching figures for `CC(=O)N1CCN(C)CC(COCc2ccccc2)C1` (configuration not stated): -1.62% and -22.4%.
The matching figures for `CCN1CCN(C2CCN(Cc3nc4ccccc4o3)CC2)C1=O`: 12.7% and 21.6%.
Regarding `CCn1cc(NC(=O)NCC(c2cccs2)N(C)C)cn1` (configuration not stated), the Percent Effect is -1.06% in test [1] and 24.9% in test [2].
For `O=C(Cc1ccsc1)N1CCn2cc(CN3CCCC3)nc2C1`, the Percent Effect in test [1] was -0.684%; in test [2], -12%.
The matching figures for `O=C([C@H]1CN(CCc2ccccc2)C[C@H]2OCC[C@@H]12)N1CCCO1`: 1.78% and -9.29%.
On the same counts, the results for `Cc1cc(N(C)Cc2cc(C)on2)n2nc(C)c(C)c2n1` are 1.81% and -20%.
